Measurements reported in PubChem BioAssay (NCATS).
Values joined by “and” are separate entries in the source; they are usually repeats but may differ in a detail not shown here. Identical values can stand only once. Inconclusive results are not listed.

Assay: qHTS Assay for Lipid Storage Modulators (AID 1519)
Details: Drosophila S3 cells, BODIPY lipid droplet/cell ratio, laser cytometry; measured here: lipid channel max response; cells loaded with oleic acid
How it was run: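 Cells seeded at 5,000 per well were treated with compounds over a concentration series and loaded with oleic acid (400 uM, as added). Lipid droplet fluorescence (488 nm excitation, 500-530 nm channel) was read by laser-scanning cytometry and normalized to 20 uM Triacsin C.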
`N#Cc1ccc(C(c2ccc(C#N)cc2)n2cncn2)cc1` gave a max response of -18.7%.
For `N[C@@H]1CONC1=O`, the max response was -10.7% and -4.08% and 1.58%.
For `Cc1ccc(N(CC2=NCCN2)c2cccc(O)c2)cc1`, the max response was -8.46% and 20.7% and 65.8%.
For `NCCc1ccc(O)c(O)c1`, the max response was 20.7% and 9.74% and -24.3%.
With `Clc1cccc(Cl)c1NC1=NCCN1` the max response was -1.31% and -6% and -15.4%.
For `NS(=O)(=O)c1cc2c(cc1Cl)NC=NS2(=O)=O`, the max response was 1.14% and 18.5% and -16.5%.
For `O=C(O)COCCN1CCN(C(c2ccccc2)c2ccc(Cl)cc2)CC1` (stereo not drawn), the max response was 13.6%.
For `CCCCNc1cc(C(=O)O)cc(S(N)(=O)=O)c1Oc1ccccc1`, the max response was -1.29% and 24.4% and -13.7%.
`CC(=O)Oc1ccccc1C(=O)O` showed a max response of 27.8%.
For `CCOC(=O)C1=C[C@]2(CC)CCCN3CCc4c(n1c1ccccc41)[C@@H]32`, the max response was -38.8%.
In the case of `Nc1ccc(S(=O)(=O)Nc2ccnn2-c2ccccc2)cc1`, the max response is reported as -3.23% and 26.2%.
In the case of `Cc1[nH]c(=O)c(C#N)cc1-c1ccncc1`, the max response is reported as -4.74% and -14.2%.
`NC[C@H](O)c1ccc(O)c(O)c1` showed a max response of -21.1%.
With `Cc1oncc1C(=O)Nc1ccc(C(F)(F)F)cc1` the max response was -15.6% and 18.5% and -28.2%.
With `CCN(CC)CCCC(C)Nc1ccnc2cc(Cl)ccc12` (stereo not drawn) the max response was 21.7%.
For `COc1ccc2nc(S(=O)Cc3ncc(C)c(OC)c3C)[nH]c2c1` (stereo not drawn), the max response was 1.74%.
Work on `CCCc1nc2c(C)cc(-c3nc4ccccc4n3C)cc2n1Cc1ccc(-c2ccccc2C(=O)O)cc1` yielded a max response of -15.7%.
`CCCc1nn(C)c2c(=O)[nH]c(-c3cc(S(=O)(=O)N4CCN(C)CC4)ccc3OCC)nc12` gave a max response of 27.6%.
With `Cn1cnc([N+](=O)[O-])c1Sc1ncnc2nc[nH]c12` the max response was 0.0916% and 9.95% and -32.9%.
For `NNCCc1ccccc1`, the max response was -2.33% and 4.58%.
For `Nc1nc2ccc(OC(F)(F)F)cc2s1`, the max response was -8.28% and -25.3%.
For `N=c1nc(N2CCCCC2)cc(N)n1O`, the max response was 1.34% and 23.5% and 29.3%.
In the case of `O=C1CCC(N2C(=O)c3ccccc3C2=O)C(=O)N1` (stereo not drawn), the max response is reported as 12.7% and -27.8%.
